Results from publication PMC7862700, “An all-to-all approach to the identification of sequence-specific readers for epigenetic DNA modifications on cytosine”.

What was measured:
Test in all cases: DAPPL (digital affinity profiling via proximity ligation, sequencing); 10 mM Tris-HCl pH 7.5, 50 mM NaCl, 1 mM DTT, 4% glycerol, room temperature, 30 min; GST-TFs on glutathione beads, 16-mer random dsDNA library, 0.1% formaldehyde crosslink after washing; high values mean tight binding
FLI1 = molecular target: T1, FLI1 (Homo sapiens, UniProt Q01543 1-452); conditions: protein: recombinant; tags: N-terminal GST; dsDNA, one strand shown
T1 sequence: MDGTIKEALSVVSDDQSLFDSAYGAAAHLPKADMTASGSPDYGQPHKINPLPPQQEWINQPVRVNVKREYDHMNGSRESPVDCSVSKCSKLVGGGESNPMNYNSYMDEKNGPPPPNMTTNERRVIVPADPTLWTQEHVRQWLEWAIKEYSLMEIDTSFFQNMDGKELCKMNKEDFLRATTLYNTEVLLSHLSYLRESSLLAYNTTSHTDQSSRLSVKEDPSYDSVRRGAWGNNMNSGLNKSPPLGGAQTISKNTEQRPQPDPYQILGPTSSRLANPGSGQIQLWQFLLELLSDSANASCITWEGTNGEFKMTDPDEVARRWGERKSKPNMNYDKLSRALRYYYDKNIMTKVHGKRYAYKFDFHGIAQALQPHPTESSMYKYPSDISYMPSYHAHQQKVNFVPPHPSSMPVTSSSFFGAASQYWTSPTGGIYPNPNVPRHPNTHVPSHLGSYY
Procedure, shortened: (§1)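 Beads coated with glutathione captured GST-fused human transcription factors that had been expressed in yeast, and the factors were then given DNA barcodes and pooled with a tag-only sample. The pools were incubated with 200 nmole of a random double-stranded 16-mer DNA library in Tris/NaCl/DTT/glycerol buffer for 30 min at room temperature, washed, crosslinked with 0.1% formaldehyde and proximity-ligated with BsaI/T4 ligase at 37 °C for 1 h. PCR amplification and Illumina NextSeq500 sequencing came last. Binding signal is each hexamer's read frequency for a factor divided by its frequency for the tag-only sample.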

ELK1 = molecular target: T2, ELK1 (Homo sapiens, UniProt P19419 1-428); conditions: protein: recombinant; tags: N-terminal GST; dsDNA, one strand shown
T2 sequence: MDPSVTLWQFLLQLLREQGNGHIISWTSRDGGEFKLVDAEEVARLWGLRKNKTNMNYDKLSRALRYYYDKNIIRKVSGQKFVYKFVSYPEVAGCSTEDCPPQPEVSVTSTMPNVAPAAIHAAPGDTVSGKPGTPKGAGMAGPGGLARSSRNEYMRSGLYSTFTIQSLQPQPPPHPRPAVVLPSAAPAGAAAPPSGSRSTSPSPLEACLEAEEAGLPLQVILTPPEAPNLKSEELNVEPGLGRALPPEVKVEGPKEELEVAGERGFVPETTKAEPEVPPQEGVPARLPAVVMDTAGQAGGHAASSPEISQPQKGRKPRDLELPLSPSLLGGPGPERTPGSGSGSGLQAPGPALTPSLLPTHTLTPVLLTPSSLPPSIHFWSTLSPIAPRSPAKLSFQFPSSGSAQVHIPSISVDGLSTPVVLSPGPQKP
Procedure, shortened: as §1

GABPA = molecular target: T3, GABPA (Homo sapiens, UniProt Q06546 1-454); conditions: protein: recombinant; tags: N-terminal GST; dsDNA, one strand shown
T3 sequence: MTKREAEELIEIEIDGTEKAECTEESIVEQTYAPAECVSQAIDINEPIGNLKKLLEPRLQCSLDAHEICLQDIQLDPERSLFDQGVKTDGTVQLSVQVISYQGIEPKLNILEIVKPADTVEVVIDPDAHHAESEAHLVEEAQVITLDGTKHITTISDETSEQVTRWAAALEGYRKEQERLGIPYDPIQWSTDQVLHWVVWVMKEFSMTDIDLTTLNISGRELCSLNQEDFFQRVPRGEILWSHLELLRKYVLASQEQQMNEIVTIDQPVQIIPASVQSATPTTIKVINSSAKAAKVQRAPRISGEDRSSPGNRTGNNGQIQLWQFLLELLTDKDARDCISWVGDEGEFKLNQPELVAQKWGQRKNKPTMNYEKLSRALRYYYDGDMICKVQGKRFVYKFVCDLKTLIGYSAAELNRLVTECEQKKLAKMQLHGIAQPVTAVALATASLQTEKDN
Procedure, shortened: as §1

ERG = molecular target: T4, ERG (Homo sapiens, UniProt P11308 1-479); conditions: protein: recombinant; tags: N-terminal GST; dsDNA, one strand shown
T4 sequence: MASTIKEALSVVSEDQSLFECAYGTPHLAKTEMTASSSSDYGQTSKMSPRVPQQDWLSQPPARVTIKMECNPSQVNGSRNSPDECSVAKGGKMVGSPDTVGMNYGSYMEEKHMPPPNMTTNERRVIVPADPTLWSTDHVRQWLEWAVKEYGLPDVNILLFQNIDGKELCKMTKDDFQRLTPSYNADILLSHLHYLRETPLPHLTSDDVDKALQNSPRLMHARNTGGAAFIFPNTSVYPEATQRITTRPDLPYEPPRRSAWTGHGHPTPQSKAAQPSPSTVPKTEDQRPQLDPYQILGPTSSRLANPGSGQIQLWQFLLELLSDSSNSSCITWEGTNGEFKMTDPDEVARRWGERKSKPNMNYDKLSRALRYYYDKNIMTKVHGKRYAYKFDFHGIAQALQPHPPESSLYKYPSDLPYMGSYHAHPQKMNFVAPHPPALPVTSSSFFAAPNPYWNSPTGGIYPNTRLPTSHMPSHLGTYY
Procedure, shortened: as §1

ELF1 = ELF1 (Homo sapiens, UniProt P32519 1-619); conditions: protein: recombinant; tags: N-terminal GST; dsDNA, one strand shown
Procedure, shortened: as §1

EHF = molecular target: T5, EHF (Homo sapiens, UniProt Q9NZC4 1-300); conditions: protein: recombinant; tags: N-terminal GST; dsDNA, one strand shown
T5 sequence: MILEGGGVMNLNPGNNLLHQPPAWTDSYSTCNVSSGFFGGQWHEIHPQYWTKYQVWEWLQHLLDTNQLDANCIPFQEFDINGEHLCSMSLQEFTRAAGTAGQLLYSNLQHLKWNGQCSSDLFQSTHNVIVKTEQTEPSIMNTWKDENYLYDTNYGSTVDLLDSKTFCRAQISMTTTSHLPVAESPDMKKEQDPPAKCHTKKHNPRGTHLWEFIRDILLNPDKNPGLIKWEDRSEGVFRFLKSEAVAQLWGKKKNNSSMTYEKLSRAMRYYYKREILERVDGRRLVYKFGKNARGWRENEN
Procedure, shortened: as §1

SPI1 = SPI1 (Homo sapiens, UniProt P17947 1-270); conditions: protein: recombinant; tags: N-terminal GST; dsDNA, one strand shown
Procedure, shortened: as §1

SPIB = SPIB (Homo sapiens, UniProt Q01892 1-262); conditions: protein: recombinant; tags: N-terminal GST; dsDNA, one strand shown
Procedure, shortened: as §1

ELK3 = molecular target: T6, ELK3 (Homo sapiens, UniProt P41970 1-407); conditions: protein: recombinant; tags: N-terminal GST; dsDNA, one strand shown
T6 sequence: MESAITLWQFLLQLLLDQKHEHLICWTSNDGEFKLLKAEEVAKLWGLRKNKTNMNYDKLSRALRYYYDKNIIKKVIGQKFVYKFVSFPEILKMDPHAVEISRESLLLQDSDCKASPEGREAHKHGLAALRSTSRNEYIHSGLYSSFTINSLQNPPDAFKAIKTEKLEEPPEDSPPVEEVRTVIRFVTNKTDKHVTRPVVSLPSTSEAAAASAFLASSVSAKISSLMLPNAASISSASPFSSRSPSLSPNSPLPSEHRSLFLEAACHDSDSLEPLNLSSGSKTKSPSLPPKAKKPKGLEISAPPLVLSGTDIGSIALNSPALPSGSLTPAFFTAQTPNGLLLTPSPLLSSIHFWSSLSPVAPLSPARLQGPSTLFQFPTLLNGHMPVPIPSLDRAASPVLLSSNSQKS
Procedure, shortened: as §1

FEV = molecular target: T7, FEV (Homo sapiens, UniProt Q99581 1-238); conditions: protein: recombinant; tags: N-terminal GST; dsDNA, one strand shown
T7 sequence: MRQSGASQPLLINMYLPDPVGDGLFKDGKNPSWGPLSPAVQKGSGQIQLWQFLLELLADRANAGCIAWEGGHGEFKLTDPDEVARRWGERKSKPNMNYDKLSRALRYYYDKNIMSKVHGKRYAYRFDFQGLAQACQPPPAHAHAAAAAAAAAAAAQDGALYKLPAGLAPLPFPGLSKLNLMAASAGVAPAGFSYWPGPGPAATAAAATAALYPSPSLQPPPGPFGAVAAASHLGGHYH
Procedure, shortened: as §1

ETV5 = ETV5 (Homo sapiens, UniProt P41161 1-510); conditions: protein: recombinant; tags: N-terminal GST; dsDNA, one strand shown
Procedure, shortened: as §1

HSF1 = HSF1 (Homo sapiens, UniProt Q00613 1-529); conditions: protein: recombinant; tags: N-terminal GST; chain copies: 3; dsDNA, one strand shown
Procedure, shortened: as §1

SPIC = molecular target: T8, SPIC (Homo sapiens, UniProt Q8N5J4 1-248); conditions: protein: recombinant; tags: N-terminal GST; dsDNA, one strand shown
T8 sequence: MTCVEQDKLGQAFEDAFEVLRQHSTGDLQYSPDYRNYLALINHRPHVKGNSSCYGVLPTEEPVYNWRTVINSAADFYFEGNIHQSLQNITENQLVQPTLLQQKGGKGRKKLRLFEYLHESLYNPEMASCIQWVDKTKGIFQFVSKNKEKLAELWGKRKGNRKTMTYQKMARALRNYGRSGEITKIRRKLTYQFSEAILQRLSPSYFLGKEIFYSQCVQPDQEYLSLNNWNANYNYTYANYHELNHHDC
Procedure, shortened: as §1

ELF4 = ELF4 (Homo sapiens, UniProt Q99607 1-663); conditions: protein: recombinant; tags: N-terminal GST; dsDNA, one strand shown
Procedure, shortened: as §1

ELK4 = molecular target: T9, ELK4 (Homo sapiens, UniProt P28324-2 1-405); conditions: protein: recombinant; tags: N-terminal GST; dsDNA, one strand shown
T9 sequence: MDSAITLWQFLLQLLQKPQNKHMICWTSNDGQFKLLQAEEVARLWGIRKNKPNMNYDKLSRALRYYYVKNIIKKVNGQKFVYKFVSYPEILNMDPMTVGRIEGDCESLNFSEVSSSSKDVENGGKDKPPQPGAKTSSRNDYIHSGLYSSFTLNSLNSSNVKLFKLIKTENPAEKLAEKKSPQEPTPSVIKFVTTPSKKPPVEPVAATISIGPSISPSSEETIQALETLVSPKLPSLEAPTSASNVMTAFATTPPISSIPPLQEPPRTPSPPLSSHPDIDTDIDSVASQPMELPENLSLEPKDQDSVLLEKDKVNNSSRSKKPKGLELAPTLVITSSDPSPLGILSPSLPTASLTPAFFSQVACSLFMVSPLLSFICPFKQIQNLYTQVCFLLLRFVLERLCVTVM
Procedure, shortened: as §1

ETV2 = molecular target: T10, ETV2 (Homo sapiens, UniProt O00321 1-342); conditions: protein: recombinant; tags: N-terminal GST; dsDNA, one strand shown
T10 sequence: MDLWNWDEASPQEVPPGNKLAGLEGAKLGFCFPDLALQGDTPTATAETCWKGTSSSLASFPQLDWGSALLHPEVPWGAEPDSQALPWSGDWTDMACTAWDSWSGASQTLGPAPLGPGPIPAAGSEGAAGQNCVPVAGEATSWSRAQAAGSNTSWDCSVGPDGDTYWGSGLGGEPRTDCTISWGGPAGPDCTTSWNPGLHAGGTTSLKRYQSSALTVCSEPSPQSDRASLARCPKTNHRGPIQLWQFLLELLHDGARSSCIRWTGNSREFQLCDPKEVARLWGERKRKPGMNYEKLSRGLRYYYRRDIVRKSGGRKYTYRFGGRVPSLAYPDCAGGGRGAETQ
Procedure, shortened: as §1

ELF3 = molecular target: T11, ELF3 (Homo sapiens, UniProt P78545 1-371); conditions: protein: recombinant; tags: N-terminal GST; dsDNA, one strand shown
T11 sequence: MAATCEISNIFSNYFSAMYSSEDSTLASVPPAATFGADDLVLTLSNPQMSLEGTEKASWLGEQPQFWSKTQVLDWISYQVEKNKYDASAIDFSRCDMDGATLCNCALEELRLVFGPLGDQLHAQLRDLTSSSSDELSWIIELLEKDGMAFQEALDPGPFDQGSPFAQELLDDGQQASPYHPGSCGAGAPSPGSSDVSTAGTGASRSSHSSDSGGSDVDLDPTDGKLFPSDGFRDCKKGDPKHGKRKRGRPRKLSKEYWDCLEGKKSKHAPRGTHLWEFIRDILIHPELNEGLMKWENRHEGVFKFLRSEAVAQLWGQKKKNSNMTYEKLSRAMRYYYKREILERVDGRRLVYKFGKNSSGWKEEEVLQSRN
Procedure, shortened: as §1

CRX = CRX (Homo sapiens, UniProt O43186 1-299); conditions: protein: recombinant; tags: N-terminal GST; dsDNA, one strand shown
Procedure, shortened: as §1

ETV1 = ETV1 (Homo sapiens, UniProt P50549 1-477); conditions: protein: recombinant; tags: N-terminal GST; dsDNA, one strand shown
Procedure, shortened: as §1

Chain of ELF1 (P32519 whole entry): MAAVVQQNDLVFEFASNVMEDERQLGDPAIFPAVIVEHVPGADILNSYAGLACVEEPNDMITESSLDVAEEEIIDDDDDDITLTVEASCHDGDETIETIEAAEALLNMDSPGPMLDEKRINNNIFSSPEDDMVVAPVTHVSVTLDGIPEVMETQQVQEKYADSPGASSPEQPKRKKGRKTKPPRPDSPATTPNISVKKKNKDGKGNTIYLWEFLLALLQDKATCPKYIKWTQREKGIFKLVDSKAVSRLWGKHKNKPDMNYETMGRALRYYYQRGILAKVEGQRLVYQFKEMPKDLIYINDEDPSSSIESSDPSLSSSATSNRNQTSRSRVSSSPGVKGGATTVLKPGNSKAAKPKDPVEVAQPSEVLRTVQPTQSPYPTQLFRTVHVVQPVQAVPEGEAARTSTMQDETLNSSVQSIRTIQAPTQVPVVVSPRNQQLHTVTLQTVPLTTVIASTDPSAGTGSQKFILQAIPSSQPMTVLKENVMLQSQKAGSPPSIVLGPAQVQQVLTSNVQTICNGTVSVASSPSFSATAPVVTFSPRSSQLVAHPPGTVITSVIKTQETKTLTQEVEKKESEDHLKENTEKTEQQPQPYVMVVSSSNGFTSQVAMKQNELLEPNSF
Chain of HSF1 (Q00613 whole entry): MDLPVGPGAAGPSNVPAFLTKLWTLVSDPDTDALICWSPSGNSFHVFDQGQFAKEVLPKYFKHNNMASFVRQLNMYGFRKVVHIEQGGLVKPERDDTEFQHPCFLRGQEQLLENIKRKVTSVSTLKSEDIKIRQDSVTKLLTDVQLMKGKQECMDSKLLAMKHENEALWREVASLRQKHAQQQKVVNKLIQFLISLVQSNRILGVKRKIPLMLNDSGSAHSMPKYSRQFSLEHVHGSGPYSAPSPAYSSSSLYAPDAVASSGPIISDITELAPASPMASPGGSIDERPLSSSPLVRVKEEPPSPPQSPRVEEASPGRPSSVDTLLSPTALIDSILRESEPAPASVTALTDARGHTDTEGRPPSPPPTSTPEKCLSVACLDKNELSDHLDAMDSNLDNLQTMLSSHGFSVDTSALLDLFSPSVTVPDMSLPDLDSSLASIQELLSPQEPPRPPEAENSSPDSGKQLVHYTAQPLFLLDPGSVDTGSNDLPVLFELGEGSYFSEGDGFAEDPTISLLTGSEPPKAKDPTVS
Chain of ELF4 (Q99607 whole entry): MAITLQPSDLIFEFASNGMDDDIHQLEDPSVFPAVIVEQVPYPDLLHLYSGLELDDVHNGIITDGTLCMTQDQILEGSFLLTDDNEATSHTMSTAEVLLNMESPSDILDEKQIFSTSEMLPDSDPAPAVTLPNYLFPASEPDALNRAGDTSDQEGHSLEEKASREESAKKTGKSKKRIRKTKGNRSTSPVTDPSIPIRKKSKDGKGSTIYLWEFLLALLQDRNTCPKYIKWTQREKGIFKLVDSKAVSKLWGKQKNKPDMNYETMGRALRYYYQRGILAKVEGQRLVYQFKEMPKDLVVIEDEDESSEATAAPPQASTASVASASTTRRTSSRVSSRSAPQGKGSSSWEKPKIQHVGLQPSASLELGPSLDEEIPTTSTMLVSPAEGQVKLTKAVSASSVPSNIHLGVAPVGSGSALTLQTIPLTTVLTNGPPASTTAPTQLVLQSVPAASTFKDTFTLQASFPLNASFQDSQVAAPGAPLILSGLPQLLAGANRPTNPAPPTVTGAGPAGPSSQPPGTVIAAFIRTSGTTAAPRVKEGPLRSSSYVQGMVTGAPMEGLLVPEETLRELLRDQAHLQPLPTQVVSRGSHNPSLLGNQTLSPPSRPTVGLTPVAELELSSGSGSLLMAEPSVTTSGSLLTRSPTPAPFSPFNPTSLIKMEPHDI
Chain of ETV1 (P50549 whole entry): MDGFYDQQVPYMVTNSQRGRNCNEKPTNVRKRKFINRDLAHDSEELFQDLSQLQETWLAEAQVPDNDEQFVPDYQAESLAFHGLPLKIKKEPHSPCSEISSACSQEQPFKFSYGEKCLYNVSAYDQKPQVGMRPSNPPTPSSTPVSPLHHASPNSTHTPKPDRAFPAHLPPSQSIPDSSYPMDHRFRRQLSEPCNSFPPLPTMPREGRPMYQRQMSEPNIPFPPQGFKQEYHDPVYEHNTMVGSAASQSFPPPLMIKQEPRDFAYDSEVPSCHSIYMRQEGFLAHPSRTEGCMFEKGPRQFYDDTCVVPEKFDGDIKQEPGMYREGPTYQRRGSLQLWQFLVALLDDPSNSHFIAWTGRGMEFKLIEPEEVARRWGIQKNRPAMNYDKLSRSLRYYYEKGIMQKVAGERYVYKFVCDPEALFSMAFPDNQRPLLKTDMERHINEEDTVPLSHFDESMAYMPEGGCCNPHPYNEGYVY
Chain of CRX (O43186 whole entry): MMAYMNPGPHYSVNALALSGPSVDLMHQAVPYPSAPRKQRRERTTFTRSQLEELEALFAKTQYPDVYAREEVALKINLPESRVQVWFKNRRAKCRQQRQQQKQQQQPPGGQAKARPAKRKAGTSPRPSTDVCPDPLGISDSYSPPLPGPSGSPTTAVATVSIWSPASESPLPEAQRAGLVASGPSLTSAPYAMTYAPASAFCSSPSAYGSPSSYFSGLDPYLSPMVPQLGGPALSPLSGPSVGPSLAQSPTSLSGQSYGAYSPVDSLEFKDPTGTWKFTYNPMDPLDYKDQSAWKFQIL
Chain of ETV5 (P41161 whole entry): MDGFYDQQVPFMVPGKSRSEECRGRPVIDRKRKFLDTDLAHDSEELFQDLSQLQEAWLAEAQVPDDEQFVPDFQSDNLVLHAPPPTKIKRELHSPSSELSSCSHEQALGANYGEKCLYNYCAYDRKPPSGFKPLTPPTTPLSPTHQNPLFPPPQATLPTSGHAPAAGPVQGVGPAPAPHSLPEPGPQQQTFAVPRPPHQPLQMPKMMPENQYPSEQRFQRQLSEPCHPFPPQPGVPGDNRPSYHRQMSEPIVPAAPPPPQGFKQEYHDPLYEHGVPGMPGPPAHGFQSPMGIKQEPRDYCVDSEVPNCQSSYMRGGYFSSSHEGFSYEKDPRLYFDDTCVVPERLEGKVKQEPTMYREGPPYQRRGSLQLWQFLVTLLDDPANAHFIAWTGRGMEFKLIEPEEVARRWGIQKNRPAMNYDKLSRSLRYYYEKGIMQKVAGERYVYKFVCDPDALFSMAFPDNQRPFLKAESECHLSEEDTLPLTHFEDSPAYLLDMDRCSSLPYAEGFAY
Chain of SPIB (Q01892 whole entry): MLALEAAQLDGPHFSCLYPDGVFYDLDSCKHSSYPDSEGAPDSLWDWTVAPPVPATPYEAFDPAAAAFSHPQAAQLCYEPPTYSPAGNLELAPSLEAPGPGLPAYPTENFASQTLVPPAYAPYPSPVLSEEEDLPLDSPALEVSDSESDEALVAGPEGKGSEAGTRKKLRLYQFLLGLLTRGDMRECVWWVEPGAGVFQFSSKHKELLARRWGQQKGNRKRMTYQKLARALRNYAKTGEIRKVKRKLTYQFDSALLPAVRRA

TTTTCG
binding signal (FLI1): 1.18 fold enrichment (6-mer frequency, TF over GST control)
binding signal (ELK1): 1.28 fold enrichment (6-mer frequency, TF over GST control)
binding signal (GABPA): 1.24 fold enrichment (6-mer frequency, TF over GST control)
binding signal (ERG): 1.2 fold enrichment (6-mer frequency, TF over GST control)
binding signal (ELF1): 1.22 fold enrichment (6-mer frequency, TF over GST control)
binding signal (EHF): 1.25 fold enrichment (6-mer frequency, TF over GST control)
binding signal (SPI1): 1.27 fold enrichment (6-mer frequency, TF over GST control)
binding signal (SPIB): 1.16 fold enrichment (6-mer frequency, TF over GST control)
binding signal (ELK3): 1.35 fold enrichment (6-mer frequency, TF over GST control)
binding signal (FEV): 1.23 fold enrichment (6-mer frequency, TF over GST control)
binding signal (ETV5): 1.27 fold enrichment (6-mer frequency, TF over GST control)
binding signal (HSF1): 1.53 fold enrichment (6-mer frequency, TF over GST control)
binding signal (SPIC): 1.11 fold enrichment (6-mer frequency, TF over GST control)
binding signal (ELF4): 1.29 fold enrichment (6-mer frequency, TF over GST control)
binding signal (ELK4): 1.08 fold enrichment (6-mer frequency, TF over GST control)
binding signal (ETV2): 1.33 fold enrichment (6-mer frequency, TF over GST control)
binding signal (ELF3): 1.11 fold enrichment (6-mer frequency, TF over GST control)
binding signal (CRX): 1.28 fold enrichment (6-mer frequency, TF over GST control)
binding signal (ETV1): 1.2 fold enrichment (6-mer frequency, TF over GST control)
